Measured values taken from PubChem BioAssay.
For part of these data: Results with a measured potency or affinity are listed apart. Calls of active or inactive are those of the source. Unless noted, how the calls were made is not given here.

How the values were obtained:
[1] = antimalarial activity against Dd2 strain (AID 2302;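 active means growth inhibition above 50% at the single 2 µM test dose, taken to imply half-maximal potency below 2 µM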;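 further: 0% = DMSO untreated growth and 100% = chloroquine plus artemisinin killed control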); details: P. falciparum Dd2 in RBCs, LDH growth readout, 72 h; at 2 µM; active compounds read high
[2] = HepG2 cytotoxicity, primary screen, cytotoxicity control for P. falciparum antimalarial project, cell-based, ATP luminescence (AID 2303;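 active means inhibition above 50%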;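 further: 0% = DMSO wells and 100% = digitonin-killed cells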); details: HepG2 viability, 24-48 h, at 10 µM, active compounds read high
[3] = biological target: L-lactate dehydrogenase (Plasmodium falciparum (isolate CDC / Honduras)) (UniProt Q27743); experiment: PfLDH activity inhibition – cell lysate, 3D7 strain, counter-screen for P. falciparum growth inhibition project (AID 2304);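 further: 0% = vehicle and 100% = reference inhibitor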; details: P. falciparum 3D7 crude extract, LDH APAD/NBT absorbance; at 2 µM; active compounds read high
Sequence of L-lactate dehydrogenase (Plasmodium falciparum (isolate CDC / Honduras)) (Q27743 whole entry, looked up): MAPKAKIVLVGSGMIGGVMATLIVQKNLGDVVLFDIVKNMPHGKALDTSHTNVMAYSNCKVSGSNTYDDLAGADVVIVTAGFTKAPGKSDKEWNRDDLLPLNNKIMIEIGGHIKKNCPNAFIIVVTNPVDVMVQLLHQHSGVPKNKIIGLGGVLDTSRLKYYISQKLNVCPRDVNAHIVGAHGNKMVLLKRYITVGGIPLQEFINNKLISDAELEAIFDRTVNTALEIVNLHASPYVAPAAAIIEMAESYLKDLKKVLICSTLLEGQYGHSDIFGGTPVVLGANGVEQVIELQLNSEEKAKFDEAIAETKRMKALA

[4] = inhibition of 3D7 malaria parasite growth – strain 3D7 (AID 2306);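 further: 0% = DMSO wells and 100% = chloroquine plus artemisinin control wells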; details: P. falciparum 3D7 erythrocytic growth, LDH absorbance, 72 h; at 2 µM; active compounds read high
[5] = biological target: Calcium-dependent protein kinase 1 (Plasmodium falciparum (isolate 3D7)) (UniProt P62344); experiment: PfCDPK1 kinase inhibitors, biochemical, TCAMS library (AID 1159585; cut-off not given, nearly all actives have IC50 up to about 0.98 µM;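 further: inhibitors leave more ATP so luminescence rises with inhibition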); details: recombinant PfCDPK1, Kinase-Glo ATP depletion luminescence
Sequence of Calcium-dependent protein kinase 1 (Plasmodium falciparum (isolate 3D7)) (P62344 whole entry, looked up): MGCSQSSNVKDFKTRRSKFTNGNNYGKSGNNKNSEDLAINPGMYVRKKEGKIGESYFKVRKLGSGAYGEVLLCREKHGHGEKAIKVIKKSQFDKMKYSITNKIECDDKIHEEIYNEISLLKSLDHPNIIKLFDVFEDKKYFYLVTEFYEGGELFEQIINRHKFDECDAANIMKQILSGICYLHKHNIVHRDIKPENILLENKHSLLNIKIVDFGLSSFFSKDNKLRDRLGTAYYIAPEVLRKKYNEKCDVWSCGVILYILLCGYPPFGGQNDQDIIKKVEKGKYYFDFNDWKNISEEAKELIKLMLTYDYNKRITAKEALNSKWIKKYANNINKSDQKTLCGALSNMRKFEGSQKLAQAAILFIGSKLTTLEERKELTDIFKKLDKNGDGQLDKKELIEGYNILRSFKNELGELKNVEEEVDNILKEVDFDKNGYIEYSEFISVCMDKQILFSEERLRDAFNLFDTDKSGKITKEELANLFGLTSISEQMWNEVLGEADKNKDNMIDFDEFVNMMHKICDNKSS

[6] = biological target: Plasmodium falciparum protein kinase 6 (PK6, PF3D7_1337100) (UniProt Q8IDW1); experiment: PfPK6 kinase inhibitors, biochemical, TCAMS library (AID 1159586); details: recombinant PfPK6, Kinase-Glo ATP depletion luminescence
Sequence of Plasmodium falciparum protein kinase 6 (PK6, PF3D7_1337100) (Q8IDW1 1-305): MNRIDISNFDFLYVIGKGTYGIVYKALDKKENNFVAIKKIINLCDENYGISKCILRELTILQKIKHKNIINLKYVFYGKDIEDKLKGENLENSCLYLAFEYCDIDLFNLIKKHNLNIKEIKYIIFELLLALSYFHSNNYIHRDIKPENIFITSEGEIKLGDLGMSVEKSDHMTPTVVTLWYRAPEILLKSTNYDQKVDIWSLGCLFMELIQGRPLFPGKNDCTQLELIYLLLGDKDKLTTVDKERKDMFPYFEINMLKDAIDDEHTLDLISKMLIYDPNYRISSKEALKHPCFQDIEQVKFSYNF

[7] = biological target: Protein kinase 7 (PK7), Plasmodium falciparum 3D7 (PF3D7_0213400) (UniProt Q7YTF7); experiment: inhibition of Plasmodium PK7 catalytic activity – biochemical, TCAMS antimalarial set, Kinase-Glo luminescence (AID 1159587); details: recombinant PfPK7, Kinase-Glo ATP depletion luminescence
Sequence of Protein kinase 7 (PK7), Plasmodium falciparum 3D7 (PF3D7_0213400) (Q7YTF7 1-343): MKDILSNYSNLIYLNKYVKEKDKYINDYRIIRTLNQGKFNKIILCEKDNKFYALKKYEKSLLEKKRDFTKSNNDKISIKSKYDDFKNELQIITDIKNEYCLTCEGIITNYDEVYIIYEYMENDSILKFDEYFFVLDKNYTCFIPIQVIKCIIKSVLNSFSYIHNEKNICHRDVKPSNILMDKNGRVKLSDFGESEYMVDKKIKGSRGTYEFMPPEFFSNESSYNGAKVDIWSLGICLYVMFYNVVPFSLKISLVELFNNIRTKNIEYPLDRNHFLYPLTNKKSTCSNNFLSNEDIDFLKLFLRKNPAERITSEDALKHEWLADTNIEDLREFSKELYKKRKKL

[8] = biological target: Calcium-dependent protein kinase 4 (Plasmodium falciparum (isolate 3D7)) (UniProt Q8IBS5); experiment: PfCDPK4 kinase inhibitors, biochemical, TCAMS library (AID 1159588; cut-off not given, nearly all actives have IC50 up to about 0.91 µM); details: recombinant PfCDPK4, Kinase-Glo ATP depletion luminescence
Sequence of Calcium-dependent protein kinase 4 (Plasmodium falciparum (isolate 3D7)) (Q8IBS5 whole entry, looked up): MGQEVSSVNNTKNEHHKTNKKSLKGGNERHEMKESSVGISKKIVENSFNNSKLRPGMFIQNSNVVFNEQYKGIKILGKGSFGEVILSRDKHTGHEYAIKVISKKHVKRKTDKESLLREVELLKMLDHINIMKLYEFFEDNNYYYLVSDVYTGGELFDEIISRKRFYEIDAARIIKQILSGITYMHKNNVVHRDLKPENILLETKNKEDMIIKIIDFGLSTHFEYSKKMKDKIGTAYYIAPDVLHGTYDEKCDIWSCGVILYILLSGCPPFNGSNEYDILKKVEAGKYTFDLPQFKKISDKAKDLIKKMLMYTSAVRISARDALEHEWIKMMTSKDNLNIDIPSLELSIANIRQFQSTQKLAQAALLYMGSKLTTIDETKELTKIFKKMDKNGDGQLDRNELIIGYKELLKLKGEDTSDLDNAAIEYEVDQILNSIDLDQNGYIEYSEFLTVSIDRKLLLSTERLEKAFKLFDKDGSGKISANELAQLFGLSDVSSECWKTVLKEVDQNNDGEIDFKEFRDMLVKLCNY

Cc1nccn1CCNC(=O)CN1CCC2(CCC1=O)CC(=O)c1ccccc1O2 (configuration not stated)
inactive: growth inhibition [1] 4% | inhibition [2] -7% | inhibition [3] 7% | outcome [5] | outcome [6] | outcome [7] | outcome [8]
active: growth inhibition [4] 98%

C=CCc1ccccc1OCC(O)CN(C1CCCCC1)C1CCCCC1 (configuration not stated)
inactive: inhibition [3] 1% | outcome [5] | outcome [6] | outcome [7] | outcome [8]
active: growth inhibition [1] 84% | inhibition [2] 50% | growth inhibition [4] 93%

CC(C)C[C@H](Nc1ccnc(NCC2CCCCC2)n1)C(=O)NCCc1ccccc1
active: growth inhibition [1] 66% | growth inhibition [4] 88%
inactive: inhibition [2] 10% | inhibition [3] 0% | outcome [5] | outcome [6] | outcome [7] | outcome [8]

Clc1ccc(CNc2nc(NCCc3cnc[nH]3)nc(N3CCCC4CCCCC43)n2)cc1 (configuration not stated)
inactive: inhibition [2] 10% | inhibition [3] 4% | outcome [5] | outcome [6] | outcome [7] | outcome [8]
active: growth inhibition [1] 100% | growth inhibition [4] 101%

COCCNCc1ccc(-c2ccccc2CNC2CCN(Cc3ccccc3)CC2)cc1
active: growth inhibition [4] 97%
inactive: growth inhibition [1] 28% | inhibition [2] 17% | inhibition [3] -1% | outcome [5] | outcome [6] | outcome [7] | outcome [8]

COc1ccc(NC(=O)N2CCCN(CCCCCNC(=O)/C=C/c3ccc(Cl)cc3)CC2)cc1Cl
active: growth inhibition [4] 97%
inactive: growth inhibition [1] 1% | inhibition [2] 15% | inhibition [3] 1% | outcome [5] | outcome [6] | outcome [7] | outcome [8]

CN(C)c1ccc(CN2CCC(CNC(=O)c3cc(-c4ccccc4F)cs3)C2)cc1 (configuration not stated)
active: growth inhibition [4] 101%
inactive: growth inhibition [1] 33% | inhibition [2] 35% | inhibition [3] 2% | outcome [5] | outcome [6] | outcome [7] | outcome [8]

COc1cc2c(C3CCN(CC4CCC(NC(=O)/C=C/c5ccc(Cl)c(Cl)c5)CC4)CC3)c[nH]c2cn1 (configuration not stated)
active: growth inhibition [1] 100% | growth inhibition [4] 101%
inactive: inhibition [2] 44% | inhibition [3] -5% | outcome [5] | outcome [6] | outcome [7] | outcome [8]

CCn1cc(C=C2Oc3c(ccc(O)c3CN3CCCCC3)C2=O)c2ccccc21
active: growth inhibition [1] 99% | growth inhibition [4] 101%
inactive: inhibition [2] -9% | inhibition [3] -3% | outcome [5] | outcome [6] | outcome [7] | outcome [8]

COc1cccc2cc(C(=O)N[C@@H](CC(C)C)C(=O)N[C@H](/C=N/NC(=O)Cc3cccnc3)CCc3ccccc3)oc12
active: growth inhibition [1] 54% | growth inhibition [4] 82%
inactive: inhibition [2] 6% | inhibition [3] 2% | outcome [5] | outcome [6] | outcome [7] | outcome [8]

O=C(Nc1cccc(CN2CCN(C(=O)c3ccccc3)CC2)c1)c1ccco1
active: growth inhibition [4] 95%
inactive: growth inhibition [1] 42% | inhibition [2] 6% | inhibition [3] -2% | outcome [5] | outcome [6] | outcome [7] | outcome [8]

Cc1nnsc1C(=O)Nc1cccc(-c2ccc(-c3nc4ccc(C(F)(F)F)cc4[nH]3)cc2)c1
active: growth inhibition [1] 97% | inhibition [2] 62% | growth inhibition [4] 99%
inactive: inhibition [3] 3% | outcome [5] | outcome [6] | outcome [7] | outcome [8]

COc1ccc2ncc(F)c(CCN3C[C@H](CNCc4ccc5oc(=O)ccc5c4)[C@H](O)C3)c2n1
inactive: growth inhibition [1] 6% | inhibition [2] 18% | inhibition [3] 3% | outcome [5] | outcome [6] | outcome [7] | outcome [8]
active: growth inhibition [4] 89%

CCC(C)C#Cc1c(C)nc(N)nc1N (configuration not stated)
inactive: growth inhibition [1] -4% | inhibition [3] 3% | outcome [5] | outcome [6] | outcome [7] | outcome [8]
active: inhibition [2] 53% | growth inhibition [4] 96%

CCNc1cc(C)nc(Nc2ccccc2)n1
inactive: growth inhibition [1] 8% | inhibition [2] 16% | inhibition [3] -1% | outcome [5] | outcome [6] | outcome [7] | outcome [8]
active: growth inhibition [4] 92%

CN1CCCc2ccc(NC(=O)c3cc(-c4ccc(Cl)cc4)cs3)cc2C1
active: growth inhibition [4] 94%
inactive: growth inhibition [1] 40% | inhibition [2] 35% | inhibition [3] -2% | outcome [5] | outcome [6] | outcome [7] | outcome [8]

O=c1c(Br)ccccc1Br
inactive: growth inhibition [1] 41% | inhibition [3] 0% | outcome [5] | outcome [6] | outcome [7] | outcome [8]
active: inhibition [2] 98% | growth inhibition [4] 94%

Oc1ccc2[nH]cc(C3CCN(CCCCCCCCCN4CCC(c5c[nH]c6ccc(O)cc56)CC4)CC3)c2c1
inactive: growth inhibition [1] 2% | inhibition [2] 22% | inhibition [3] -5% | outcome [5] | outcome [6] | outcome [7] | outcome [8]
active: growth inhibition [4] 101%

CCNc1cc(C(=O)N[C@@H](Cc2ccccc2)[C@H](O)CNC(C)(C)CSCC(C)C)cc(N2CCCC2=O)c1
inactive: inhibition [2] -20% | inhibition [3] -7% | outcome [5] | outcome [6] | outcome [7] | outcome [8]
active: growth inhibition [1] 97% | growth inhibition [4] 101%

C[C@@H](Oc1cc(-n2cnc3ccc(NC(=O)CCN4CCCCC4)cc32)sc1C(N)=O)c1ccccc1Cl
inactive: inhibition [2] 36% | inhibition [3] 3% | outcome [5] | outcome [6] | outcome [7] | outcome [8]
active: growth inhibition [1] 60% | growth inhibition [4] 101%

CC(C)CCNC(=O)C1Cc2c([nH]c3ccc(Br)cc23)C2(CCN(Cc3ccccc3)CC2)N1 (configuration not stated)
inactive: inhibition [3] -3% | outcome [5] | outcome [6] | outcome [7] | outcome [8]
active: growth inhibition [1] 68% | inhibition [2] 100% | growth inhibition [4] 96%

COc1ccc(N2CCN(CCCCNC(=O)c3ccc(NC(=O)c4cc(Cl)cc(Cl)c4)cc3)CC2)c(OC)c1
active: growth inhibition [1] 84% | growth inhibition [4] 100%
inactive: inhibition [2] 21% | inhibition [3] 2% | outcome [5] | outcome [6] | outcome [7] | outcome [8]

CN1CCN(c2ccc(-c3cccc(NC(=O)c4ccc5ccccc5c4)c3)nn2)CC1
inactive: growth inhibition [1] 26% | inhibition [2] 17% | inhibition [3] -2% | outcome [5] | outcome [6] | outcome [7] | outcome [8]
active: growth inhibition [4] 94%

CCOc1ccccc1N1CCN(CCCNC(=O)/C(=C/C=C/c2cc3cc(Cl)c(Cl)cc3[nH]2)OC)CC1
inactive: inhibition [2] 45% | inhibition [3] -4% | outcome [5] | outcome [6] | outcome [7] | outcome [8]
active: growth inhibition [1] 93% | growth inhibition [4] 98%

CC(C)CCN1CCC(Oc2cccc(NC(=O)c3ccc(C(F)(F)F)cc3)c2)CC1
inactive: growth inhibition [1] 6% | inhibition [2] 39% | inhibition [3] -2% | outcome [5] | outcome [6] | outcome [7] | outcome [8]
active: growth inhibition [4] 98%

OCCN1CCN(C(=S)NC2CCCCC2)CC1
active: growth inhibition [4] 93%
inactive: growth inhibition [1] -1% | inhibition [2] 49% | inhibition [3] 1% | outcome [5] | outcome [6] | outcome [7] | outcome [8]

CO/C(=C\C=C\c1cc2cc(Cl)c(Cl)cc2[nH]1)C(=O)NCCCN1CCC(c2ccccc2)CC1
active: growth inhibition [1] 92% | growth inhibition [4] 100%
inactive: inhibition [2] 33% | inhibition [3] -1% | outcome [5] | outcome [6] | outcome [7] | outcome [8]

O=C1c2ccccc2C(=O)N1c1ccc(S(=O)(=O)N2CCOCC2)cc1
active: growth inhibition [4] 94%
inactive: growth inhibition [1] -1% | inhibition [2] -1% | inhibition [3] 3% | outcome [5] | outcome [6] | outcome [7] | outcome [8]

CCNC(=O)Nc1ccc(N(C)c2ccnc(NC3CC3)n2)cc1
active: growth inhibition [1] 80% | growth inhibition [4] 100%
inactive: inhibition [2] 21% | inhibition [3] -5% | outcome [5] | outcome [6] | outcome [7] | outcome [8]

CC(C)N1CCC(N(Cc2ccc(-c3ccc(C(F)(F)F)cc3)cc2)C(=O)Cn2c(CCc3cccc(F)c3F)cc(=O)c3ccccc32)CC1
inactive: inhibition [3] -6% | outcome [5] | outcome [6] | outcome [7] | outcome [8]
active: growth inhibition [1] 73% | inhibition [2] 50% | growth inhibition [4] 99%

NC(=O)NC(=O)C=Cc1ccco1
active: growth inhibition [4] 97%
inactive: growth inhibition [1] -3% | inhibition [2] 32% | inhibition [3] -7% | outcome [5] | outcome [6] | outcome [7] | outcome [8]

CCOC(=O)c1ccc(OCCOc2ccccc2)cc1
active: inhibition [2] 63% | growth inhibition [4] 99%
inactive: growth inhibition [1] -3% | inhibition [3] -1% | outcome [5] | outcome [6] | outcome [7] | outcome [8]

CS(=O)(=O)c1ccc(-c2cnc(N)c(-c3cccc(CO)c3)c2)cc1
inactive: inhibition [2] -4% | inhibition [3] 0% | outcome [5] | outcome [6] | outcome [7] | outcome [8]
active: growth inhibition [1] 51% | growth inhibition [4] 98%

CCCc1ccc(NC(=O)c2ccc(CN3CCCN(CC4CCCCC4)CC3)cc2)cc1
active: growth inhibition [4] 95%
inactive: growth inhibition [1] 41% | inhibition [2] 49% | inhibition [3] -7% | outcome [5] | outcome [6] | outcome [7] | outcome [8]

O=C(Nc1ccc(-c2cccc(-c3nc4ccc(C(F)(F)F)cc4[nH]3)c2)cc1)Nc1ccc(Cl)c(Cl)c1
inactive: growth inhibition [1] 23% | inhibition [2] 42% | inhibition [3] 7% | outcome [5] | outcome [6] | outcome [7] | outcome [8]
active: growth inhibition [4] 98%

N#Cc1ccc2c(c1)CN(C1CCC(NC(=O)c3cc(-c4ccc(Cl)cc4)cs3)CC1)CCC2 (configuration not stated)
active: growth inhibition [1] 99% | growth inhibition [4] 101%
inactive: inhibition [2] 36% | inhibition [3] 0% | outcome [5] | outcome [6] | outcome [7] | outcome [8]

Nc1c(-c2ccc(C(=O)NCCNCc3ccccc3)cc2)cnn1-c1ccc(C(F)(F)F)cc1
active: growth inhibition [4] 85%
inactive: growth inhibition [1] 2% | inhibition [2] 23% | inhibition [3] 1% | outcome [5] | outcome [6] | outcome [7] | outcome [8]

CCCCCCN1CCN(Cc2cccc(NC(=O)c3cc4ccccc4o3)c2)CC1
active: growth inhibition [1] 83% | growth inhibition [4] 93%
inactive: inhibition [2] 20% | inhibition [3] 3% | outcome [5] | outcome [6] | outcome [7] | outcome [8]

CC(C)n1cc(CN2CCCC(C(=O)Nc3cccc(-c4cc5ccccc5[nH]4)c3)C2)cn1 (configuration not stated)
inactive: inhibition [2] 34% | inhibition [3] -3% | outcome [5] | outcome [6] | outcome [7] | outcome [8]
active: growth inhibition [1] 65% | growth inhibition [4] 96%
